# Experimental data reported in PubChem BioAssay (NCI).
# About 83,000 compounds went through this panel and 20% of them were active in at least one assay; those are over-represented in the sample as a whole.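 Treatment: one concentration, 48 hours, 96-well format. Scoring: percent growth, with anything below 10 considered active.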 Values without a mark were called inactive. The source made the active and inactive calls.
# Assays:
# Test in all cases: NCI-60 one-dose screen, 48 h (100 = growth as untreated, 0 = no growth, -100 = all killed)
# NCI-H23 lung = system: NCI-H23 lung
# NCI-H226 lung = system: NCI-H226 lung
# NCI-H322M lung = system: NCI-H322M lung
# HOP-62 NSCLC = system: HOP-62 NSCLC
# NCI-H460 lung = system: NCI-H460 lung
# HOP-92 NSCLC = system: HOP-92 NSCLC
# NCI-H522 lung = system: NCI-H522 lung
# A549/ATCC NSCLC = system: A549/ATCC NSCLC
# 786-0 renal = system: 786-0 renal
# COLO 205 colon = system: COLO 205 colon
# DU-145 prostate = system: DU-145 prostate
# K-562 leukemia = system: K-562 leukemia
# MALME-3M melanoma = system: MALME-3M melanoma
# MDA-MB-231 breast = system: MDA-MB-231 breast
# RXF 393 renal = system: RXF 393 renal
# SF-268 CNS = system: SF-268 CNS
# SF-295 CNS = system: SF-295 CNS
# SF-539 CNS = system: SF-539 CNS
# UACC-257 melanoma = system: UACC-257 melanoma
# M14 melanoma = system: M14 melanoma
compound,measurement,setting,value
Cc1ccc(S(=O)(=O)OC[C@@]2(C)CC[C@]3(C)CC[C@]4(C)C(=CC[C@@H]5[C@@]6(C)CCCNC(C)(C)[C@@H]6CC[C@]54C)[C@@H]3C2)cc1,growth,NCI-H23 lung; 10 µM unless noted,-64.5% (active)
same,growth,NCI-H226 lung; 10 µM unless noted,19.7%
same,growth,NCI-H322M lung; 10 µM unless noted,-87.4% (active)
same,growth,HOP-62 NSCLC; 10 µM unless noted,-82.8% (active)
same,growth,NCI-H460 lung; 10 µM unless noted,-74.6% (active)
same,growth,HOP-92 NSCLC; 10 µM unless noted,-71.2% (active)
same,growth,NCI-H522 lung; 10 µM unless noted,-81.5% (active)
same,growth,A549/ATCC NSCLC; 10 µM unless noted,-75.9% (active)
same,growth,786-0 renal; 10 µM unless noted,-79% (active)
same,growth,COLO 205 colon; 10 µM unless noted,-82.6% (active)
same,growth,DU-145 prostate; 10 µM unless noted,-90.7% (active)
same,growth,K-562 leukemia; 10 µM unless noted,-39.5% (active)
same,growth,MALME-3M melanoma; 10 µM unless noted,-75.8% (active)
same,growth,MDA-MB-231 breast; 10 µM unless noted,-85.7% (active)
same,growth,RXF 393 renal; 10 µM unless noted,-85.9% (active)
same,growth,SF-268 CNS; 10 µM unless noted,-55.2% (active)
same,growth,SF-295 CNS; 10 µM unless noted,85.6%
same,growth,SF-539 CNS; 10 µM unless noted,-93.2% (active)
same,growth,UACC-257 melanoma; 10 µM unless noted,-58.7% (active)
COc1ccc(C(=O)/C=C/c2ccc(OCc3ccc(Cl)cc3)cc2)cc1OC,growth,NCI-H23 lung; 10 µM,84.1%
same,growth,NCI-H23 lung; 100 µM,29.2%
same,growth,NCI-H226 lung; 10 µM,87.1%
same,growth,NCI-H226 lung; 100 µM,-7.94% (active)
same,growth,NCI-H322M lung; 10 µM unless noted,40.4% [100 µM]
same,growth,HOP-62 NSCLC; 10 µM,104%
same,growth,HOP-62 NSCLC; 100 µM,5.95% (active)
same,growth,NCI-H460 lung; 10 µM,95.3%
same,growth,NCI-H460 lung; 100 µM,6.18% (active)
same,growth,HOP-92 NSCLC; 10 µM,104%
same,growth,HOP-92 NSCLC; 100 µM,12.5%
same,growth,NCI-H522 lung; 10 µM,82.5%
same,growth,NCI-H522 lung; 100 µM,2.45% (active)
same,growth,A549/ATCC NSCLC; 10 µM,85.9%
same,growth,A549/ATCC NSCLC; 100 µM,13.7%
same,growth,786-0 renal; 10 µM,106%
same,growth,786-0 renal; 100 µM,-13.2% (active)
same,growth,COLO 205 colon; 10 µM,117%
same,growth,COLO 205 colon; 100 µM,41.8%
same,growth,DU-145 prostate; 10 µM,95.2%
same,growth,DU-145 prostate; 100 µM,14.9%
same,growth,K-562 leukemia; 10 µM,67.9%
same,growth,K-562 leukemia; 100 µM,52.2%
same,growth,MALME-3M melanoma; 10 µM,110%
same,growth,MALME-3M melanoma; 100 µM,-19.5% (active)
same,growth,MDA-MB-231 breast; 10 µM,110%
same,growth,MDA-MB-231 breast; 100 µM,-22.5% (active)
same,growth,RXF 393 renal; 10 µM,110%
same,growth,RXF 393 renal; 100 µM,-2.05% (active)
same,growth,SF-268 CNS; 10 µM,100%
same,growth,SF-268 CNS; 100 µM,14%
same,growth,SF-295 CNS; 10 µM,98.4%
same,growth,SF-295 CNS; 100 µM,16.2%
same,growth,SF-539 CNS; 10 µM,106%
same,growth,SF-539 CNS; 100 µM,32.5%
same,growth,UACC-257 melanoma; 10 µM,94.3%
same,growth,UACC-257 melanoma; 100 µM,35.4%
same,growth,M14 melanoma; 10 µM,95.9%
same,growth,M14 melanoma; 100 µM,54.4%
c1ccc(Cc2cccc[n+]2C(c2ccccc2)c2ccccc2)cc1,growth,NCI-H23 lung; 10 µM unless noted,38.2%
same,growth,NCI-H226 lung; 10 µM unless noted,74.7%
same,growth,NCI-H322M lung; 10 µM unless noted,77.9%
same,growth,HOP-62 NSCLC; 10 µM unless noted,72%
same,growth,NCI-H460 lung; 10 µM unless noted,66.3%
same,growth,HOP-92 NSCLC; 10 µM unless noted,32.5%
same,growth,NCI-H522 lung; 10 µM unless noted,10.2%
same,growth,A549/ATCC NSCLC; 10 µM unless noted,58.5%
same,growth,786-0 renal; 10 µM unless noted,85.6%
same,growth,COLO 205 colon; 10 µM unless noted,24.4%
same,growth,DU-145 prostate; 10 µM unless noted,68.9%
same,growth,K-562 leukemia; 10 µM unless noted,33%
same,growth,MALME-3M melanoma; 10 µM unless noted,23%
same,growth,MDA-MB-231 breast; 10 µM unless noted,68.2%
same,growth,RXF 393 renal; 10 µM unless noted,93.3%
same,growth,SF-268 CNS; 10 µM unless noted,64.9%
same,growth,SF-295 CNS; 10 µM unless noted,73.6%
same,growth,SF-539 CNS; 10 µM unless noted,56.6%
same,growth,UACC-257 melanoma; 10 µM unless noted,7.44% (active)
COC(=O)/C=C1/SC(=Nc2ccc([N+](=O)[O-])cc2)N(CCc2c[nH]c3ccccc23)C1=O,growth,NCI-H23 lung; 10 µM unless noted,72.7%
same,growth,NCI-H226 lung; 10 µM unless noted,98.7%
same,growth,NCI-H322M lung; 10 µM unless noted,98.4%
same,growth,HOP-62 NSCLC; 10 µM unless noted,96.7%
same,growth,NCI-H460 lung; 10 µM unless noted,92.2%
same,growth,HOP-92 NSCLC; 10 µM unless noted,73.2%
same,growth,NCI-H522 lung; 10 µM unless noted,53.6%
same,growth,A549/ATCC NSCLC; 10 µM unless noted,90.8%
same,growth,786-0 renal; 10 µM unless noted,68%
same,growth,COLO 205 colon; 10 µM unless noted,84.6%
same,growth,DU-145 prostate; 10 µM unless noted,66.8%
same,growth,K-562 leukemia; 10 µM unless noted,25.8%
same,growth,MALME-3M melanoma; 10 µM unless noted,86.5%
same,growth,MDA-MB-231 breast; 10 µM unless noted,72.1%
same,growth,RXF 393 renal; 10 µM unless noted,70.4%
same,growth,SF-268 CNS; 10 µM unless noted,75.7%
same,growth,SF-295 CNS; 10 µM unless noted,84.2%
same,growth,SF-539 CNS; 10 µM unless noted,79.6%
same,growth,UACC-257 melanoma; 10 µM unless noted,71.6%
COc1ccc(Cn2cc(C(=O)Nc3cccnc3Nc3ccccc3)nn2)cc1,growth,NCI-H23 lung; 10 µM unless noted,98.7%
same,growth,NCI-H226 lung; 10 µM unless noted,95.6%
same,growth,NCI-H322M lung; 10 µM unless noted,95.7%
same,growth,HOP-62 NSCLC; 10 µM unless noted,103%
same,growth,NCI-H460 lung; 10 µM unless noted,114%
same,growth,HOP-92 NSCLC; 10 µM unless noted,105%
same,growth,NCI-H522 lung; 10 µM unless noted,91.8%
same,growth,A549/ATCC NSCLC; 10 µM unless noted,99.3%
same,growth,786-0 renal; 10 µM unless noted,94.2%
same,growth,COLO 205 colon; 10 µM unless noted,113%
same,growth,DU-145 prostate; 10 µM unless noted,103%
same,growth,K-562 leukemia; 10 µM unless noted,108%
same,growth,MALME-3M melanoma; 10 µM unless noted,120%
same,growth,MDA-MB-231 breast; 10 µM unless noted,86.4%
same,growth,RXF 393 renal; 10 µM unless noted,103%
same,growth,SF-268 CNS; 10 µM unless noted,96%
same,growth,SF-295 CNS; 10 µM unless noted,102%
same,growth,SF-539 CNS; 10 µM unless noted,95.6%
same,growth,UACC-257 melanoma; 10 µM unless noted,110%
CN(C)CCNc1ncc(F)c(-c2cnc3cc(-c4cnn(C)c4)ccn23)n1,growth,NCI-H23 lung; 0.005 µM,101%
same,growth,NCI-H23 lung; 30 µM,56.9%
same,growth,NCI-H226 lung; 10 µM unless noted,76.5% [30 µM]
same,growth,NCI-H322M lung; 0.005 µM,95.6%
same,growth,NCI-H322M lung; 30 µM,44.7%
same,growth,HOP-62 NSCLC; 0.005 µM,103%
same,growth,HOP-62 NSCLC; 30 µM,60.2%
same,growth,NCI-H460 lung; 0.005 µM,101%
same,growth,NCI-H460 lung; 30 µM,15.7%
same,growth,HOP-92 NSCLC; 0.005 µM,105%
same,growth,HOP-92 NSCLC; 30 µM,61.4%
same,growth,NCI-H522 lung; 0.005 µM,92.4%
same,growth,NCI-H522 lung; 30 µM,51.9%
same,growth,A549/ATCC NSCLC; 0.005 µM,101%
same,growth,A549/ATCC NSCLC; 30 µM,34.3%
same,growth,786-0 renal; 0.005 µM,102%
same,growth,786-0 renal; 30 µM,44.2%
same,growth,COLO 205 colon; 10 µM unless noted,25.8% [30 µM]
same,growth,DU-145 prostate; 0.005 µM,107%
same,growth,DU-145 prostate; 30 µM,27.5%
same,growth,K-562 leukemia; 0.005 µM,102%
same,growth,K-562 leukemia; 30 µM,41.6%
same,growth,MALME-3M melanoma; 0.005 µM,99.7%
same,growth,MALME-3M melanoma; 30 µM,53.5%
same,growth,MDA-MB-231 breast; 0.005 µM,98.4%
same,growth,MDA-MB-231 breast; 30 µM,54.3%
same,growth,RXF 393 renal; 10 µM unless noted,110% [0.005 µM]
same,growth,SF-268 CNS; 0.005 µM,100%
same,growth,SF-268 CNS; 30 µM,57.7%
same,growth,SF-295 CNS; 0.005 µM,102%
same,growth,SF-295 CNS; 30 µM,70.8%
same,growth,SF-539 CNS; 0.005 µM,97.2%
same,growth,SF-539 CNS; 30 µM,46.3%
same,growth,UACC-257 melanoma; 0.005 µM,100%
same,growth,UACC-257 melanoma; 30 µM,93.5%
same,growth,M14 melanoma; 10 µM unless noted,107% [0.005 µM]
